In PubChem BioAssay (NCATS):
Records with an inconclusive call do not appear. Where a call stands in place of a potency, no number is given. Unmarked numbers belong to inactive results. Activity calls are given as the source filed them. Calls come from the whole dose curve; as a rule, active = well fitted inhibition curve with a large enough effect; inconclusive = small, poorly fitted or top-dose-only effect; inactive = flat fitted curve, though single readings scatter. Where a SMILES comes first, the peptide text is derived from it. The star is where a group is joined. Cbz = O=C(OCc1ccccc1)*; CH2F = FC*

Assay: Primary qHTS for inhibitors of nuclear receptor binding SET domain protein 2 (NSD2) in an isogenic RCH-ACV NSD2 p.E1099K mutant (9B) (AID 1645876); note: nearly all actives have a fitted effect of over 70% in size
Conditions: RCH-ACV (leukaemia line) NSD2 E1099K (9B) viability, CellTiter-Glo, 72 h; series mostly up to 44.9 µM

SMILES	Potency	activity change, negative = viability loss	outcome
COc1ccc(/C=C/C(=O)N2CCCC2)cc1	inactive		
COC(=O)CC[C@H](NC(=O)[C@H](CC(C)C)NC(=O)OCc1ccccc1)C(=O)N[C@@H](Cc1cnc[nH]1)C(=O)N[C@@H](CC(=O)OC)C(=O)CF (Cbz-LE(OMe)HD(OMe)-CH2F)		-7.97% [at 9.23 µM]	
CC1=C[C@H](O)[C@H]2C(C)(C)CCC[C@]2(C)[C@@]1(O)CO	inactive		
NC(Cc1c[nH]c2ccc(O)cc12)C(=O)O (stereo unspecified)	inactive		
C[C@@H]1C(=O)O[C@H]2[C@H]1CC[C@@]1(C)C(=O)C=C[C@@](C)(O)[C@H]21	inactive		
COc1c2c(c(C)c3c1C(=O)OC3)OC1(C)CC(O)C34OC(OC)(CCC3(C)C1C2)OC4(C)CO (stereo unspecified)	inactive		
CC(=O)O[C@@H]1C(=O)C(C)=C(CCC(C)CC(=O)O)[C@@]2(C)CCCC(C)(C)C12 (stereo partly specified)	inactive		
C=C1CCC2(C(=O)OC3OC(CO)C(O)C(O)C3O)CCC3(C)C(=CCC4C5(C)CCC(OC6OC(CO)C(OC7OC(C)C(O)C(O)C7O)C(OC7OCC(O)C(O)C7O)C6O)C(C)(C)C5CCC43C)C2C1 (stereo unspecified)			inactive [at 9.23 µM]
CC(C)(O)C1CCC2(C)CCCC(C)(O)C2C1 (stereo unspecified)	inactive		
CCOC(=O)C(CCc1ccccc1)NC(C)C(=O)N1Cc2ccccc2CC1C(=O)O (stereo unspecified)	inactive		
CC(C)CC(c1c(O)c(C=O)c(O)c(C=O)c1O)C1CCC(C)(O)C2CC(C(C)(C)O)CCC12C (stereo unspecified)	inactive		
C[C@@H]1O[C@@H](O[C@H]2[C@H](O[C@H]3[C@H](O[C@H]4CC[C@@]5(C)C(CC[C@]6(C)C5CC=C5[C@@H]7CC(C)(C)CC(=O)[C@]7(C)CC[C@]56C)[C@@]4(C)CO)O[C@H](C(=O)O)[C@@H](O)[C@@H]3O)O[C@H](CO)[C@H](O)[C@@H]2O)[C@H](O)[C@H](O)[C@H]1O (stereo partly specified)			inactive [at 9.23 µM]
CC(=O)c1[nH]cc(CCC(=O)O)c1CC(=O)O	inactive		
C=C(C(=O)O)C1CC(O)C2(C)CCCC(C)(O)C2C1 (stereo unspecified)	inactive		
COc1cc(O)c2c(c1Cl)CC(C)OC2=O (stereo unspecified)	inactive		
C/C=C(/C)C(=O)O[C@H]1C[C@]2(C)O[C@@H]2[C@@H](OC(C)=O)[C@@]2(C)CC[C@@](O)(C(C)C)[C@H]12	inactive		

SMILES	Potency	activity change, negative = viability loss	outcome
O=C(O)CCc1c(C(=O)O)[nH]c2cc(Cl)cc(Cl)c12	inactive		
CC1(C)CC[C@]2(C(=O)O)CC[C@]3(C)C(=CCC4[C@@]5(C)C[C@@H](O)[C@H](O)[C@](C)(CO)C5CC[C@]43C)[C@@H]2[C@@H]1O (stereo partly specified)	inactive		
C/C=C1/C[N+](C)([O-])C2Cc3c([nH]c4ccccc34)C(=O)CC1C2C(=O)OC (stereo unspecified)	inactive		
C=C1C(OC(C)=O)CCC2(C)CC3(O)OC(=O)C(C)=C3CC12 (stereo unspecified)	inactive		
CSC(=O)OCC1=C[C@@H]2OC(=O)C3=CO[C@@H](O[C@@H]4O[C@H](CO)[C@@H](O)[C@H](O)[C@H]4O)[C@H]1[C@@H]32	inactive		
C=CCc1ccc(O[C@@H]2O[C@H](CO)[C@@H](O)[C@H](O)[C@H]2O)c(O[C@@H]2O[C@H](CO)[C@@H](O)[C@H](O)[C@H]2O)c1	inactive		
COc1cc(C2Oc3c(OC)cc(/C=C/C(=O)OC4CC(O)(C(=O)O)CC(O)C4O)cc3C2CO)ccc1O (stereo unspecified)	inactive		
OC[C@@]1(O)CO[C@@H](OC[C@H]2O[C@@H](Oc3ccccc3)[C@H](O)[C@@H](O)[C@@H]2O)[C@@H]1O	inactive		
O=C(/C=C/c1ccccc1)O[C@@H]1[C@@H](CO)O[C@@](CO)(O[C@H]2O[C@H](CO)[C@@H](O)[C@H](O)[C@H]2O)[C@H]1O	inactive		
CC1(C)Oc2ncnc(N)c2N=C1c1ccc(C2CCC(CC(=O)O)CC2)cc1 (stereo unspecified)	inactive		
Cc1occc(=O)c1O[C@@H]1O[C@H](COC(=O)CC(C)(O)CC(=O)O)[C@@H](O)[C@H](O)[C@H]1O (stereo partly specified)	inactive		
C=C[C@H]1[C@H](O[C@@H]2O[C@H](CO)[C@@H](O)[C@H](OC(=O)/C=C/c3ccc(O)c(OC)c3)[C@H]2O)OC=C2C(=O)OCC[C@]21O	inactive		
C/C(=C\CCC1(C)C2CC3C(C2)C31C)C(=O)O (stereo unspecified)	inactive		
CC(=O)OC[C@]12[C@H](OC(C)=O)[C@H](OC(=O)c3ccccc3)[C@@H]3[C@@H](OC(C)=O)[C@]1(OC3(C)C)[C@H](C)C[C@H](OC(=O)c1ccccc1)[C@@H]2OC(=O)c1ccccc1	inactive		
CC1(C)CC[C@]2(C(=O)O[C@@H]3O[C@H](CO)[C@@H](O)[C@H](O)[C@H]3O)CC[C@]3(C)C(=CCC4[C@@]5(C)C[C@H](O)[C@H](O[C@@H]6OC[C@@H](O)[C@H](O)[C@H]6O)[C@@](C)(CO)C5CC[C@]43C)C2C1 (stereo partly specified)		1.45% [at 9.23 µM]	
